Consider 40 compounds from ChEMBL document CHEMBL1157539, “Thousands of chemical starting points for antimalarial lead identification” (Nature, 2010).

The structures appear in SMILES notation.

Usually Inhibition stands for how much of the control response was suppressed. A low value points to a weak effect.

The first assay deals with Plasmodium falciparum. Nature of the assay: GSK_TCMDC: Inhibition of Plasmodium falciparum 3D7 in whole red blood cells, using parasite LDH activity as an index of growth. Test compounds present at 2uM. Format: functional.
In the case of `CC(Cc1ccc(C(=O)OCCOC(=O)c2ccc(CC(C)NCC(O)c3cccc(C(F)(F)F)c3)cc2)cc1)NCC(O)c1cccc(C(F)(F)F)c1` (stereo not drawn), the Inhibition was 98%.

On to `Cc1cccc(CN2CCN(c3ncc(C(=O)NC4CC4)cc3Cl)CC2)c1.O=C(O)C(F)(F)F`, for which the Inhibition is on record as 84%.

For `Cc1cc(C(=O)Nc2ccc3c(c2)CCN3C2CCN(Cc3cccc4cc[nH]c34)C2)no1` (stereo not drawn), the Inhibition was found to be 97%.

For a further assay, the system named is Plasmodium falciparum. Kind of assay: GSK_TCMDC: Inhibition of Plasmodium falciparum Dd2 in whole red blood cells, using parasite LDH activity as an index of growth. Test compounds present at 2uM. The class given is functional.
In turn, `CC(C)n1cc(CN2CCCC(C(=O)Nc3cccc(-c4cc5ccccc5[nH]4)c3)C2)cn1` (stereo not drawn) returned an Inhibition of 65%.

Regarding `O=C(NCCN1CCOCC1)c1ccc(-c2ccc(CNCCCc3ccccc3)cc2)nc1.O=C(O)C(F)(F)F`, the Inhibition worked out at 10%.

With `COc1ccc(NC(=O)[C@H](Cc2ccccc2)Nc2cc(C)nc(NCCc3ccc(F)cc3)n2)cc1.O=C(O)C(F)(F)F`, the Inhibition turned out to be 82%.

With `CC(Cc1ccc(NC(=O)c2ccc(CNCc3ccccc3)cc2)cc1)N(CCc1cccc(Cl)c1)C(=O)OC(C)(C)C` (stereo not drawn), the Inhibition was 2%.

With `COc1ccc2nccc([C@@H](O)CN3CCC(NC(=O)c4cccc(C(=O)c5ccccc5)c4)CC3)c2c1`, the Inhibition was found to be 99%.

`Cc1nc(Nc2ccncc2)cc(-c2ccncc2)n1` registered an Inhibition of 3%.

Compound `O=C(/C=C/c1ccc(Cl)c(Cl)c1)NCCCCCCN1CCN(C(=O)Nc2cc(Cl)nc(Cl)c2)CC1` displayed an Inhibition of 0%.

The compound `N#CCCN1CCN(Cc2cccc(-c3ccc(-c4nc5cc(C(F)(F)F)ccc5[nH]4)cc3)c2)CC1.O=C(O)C(F)(F)F` gave an Inhibition of 63%.

Compound `CCCc1cc(Cc2cnc(N)nc2N)cc(CC)c1O.Cl` registered an Inhibition of 0%.

Consider `Cc1ccc(NS(=O)(=O)c2cccs2)cc1-c1cccc(C(=O)Nc2ccc(F)cc2)c1`, for which the Inhibition is recorded as 100%.

The compound `CCOc1cc(CC)ccc1C1CCN(CCCCNC(=O)c2ccc(NC(=O)c3ccc(Cl)cc3)cc2)CC1.Cl` registered an Inhibition of 58%.

For the compound `COc1ccc(Nc2nccc(N3CCC(NC(=O)Nc4cccc(C(C)=O)c4)C3)n2)cc1` (stereo not drawn), the Inhibition came out at 79%.

In turn, `Cc1ccc(Sc2ccc(NC(=O)CN3CCN(C(=O)c4ccco4)CC3)cc2)cc1C` had an Inhibition of 84%.

Take `COc1ccc(CCn2c(C3CCCCC3)nc3oc4ccccc4c(=O)c3c2=O)cc1`: the Inhibition was determined as 66%.

In turn, `O=C(NCCc1ccccc1F)c1ccc(N2CCN(c3ccncc3)CC2)cn1.O=C(O)C(F)(F)F` yielded an Inhibition of 18%.

Compound `Cc1ccccc1/N=C1\NC(=S)N(c2cccc(C(F)(F)F)c2)C12CCC(C(C)(C)C)CC2` (stereo not drawn) had an Inhibition of 25%.

`O=C(CN1CCCCC1)Nc1ccc(Nc2nccc(NCC(O)c3ccccc3)n2)cc1` (stereo not drawn) returned an Inhibition of 95%.

Turning to `COC(=O)CCCCOc1cc(Cc2cnc(N)nc2N)cc(OC)c1OC`, the Inhibition is 0%.

In turn, `CCOc1cccc(C(=O)Nc2ccc(-c3nc4ccccc4[nH]3)cc2)c1` yielded an Inhibition of 30%.

Consider `CC(C)c1cn2c3c(cc(C(=O)N[C@@H](Cc4ccccc4)[C@H](O)CNC4CCCCC4)cc13)N(C)S(=O)(=O)CC2.O=CO`, for which the Inhibition is recorded as 99%.

On to `CC(C)Cc1nc(N)nc(N)c1-c1ccc(Cl)cc1`, for which the Inhibition was determined as 3%.

Turning to `O=C(Nc1ccc(N2CCCCC2)c(Cl)c1)c1ccco1`, the Inhibition was determined as 95%.

In turn, `Br.COc1cc(CCON2C(N)=NC(N)=NC2(C)C)cc(OC)c1OC` registered an Inhibition of 95%.

`CC(CN(C)C)C(=O)Nc1ccc(-c2ccc(-c3nc4ccccc4[nH]3)s2)cc1` (stereo not drawn) registered an Inhibition of 86%.

On to `CC(C)(C)OC(=O)NCc1ccc(Nc2nnc(-c3cccc(OCC(=O)NCc4cc(C(F)(F)F)cc(C(F)(F)F)c4)c3)o2)cc1`, for which the Inhibition worked out at 19%.

On to `FC(F)(F)c1ccc2[nH]c(-c3ccc(-c4ccc(CNCc5cnn(-c6ccccc6)n5)cc4)cc3)nc2c1.O=C(O)C(F)(F)F`, for which the Inhibition was found to be 76%.

`CCCCCCCCc1nc(C)c(Br)c(O)c1Br` yielded an Inhibition of 95%.

Compound `Cc1nc(C)c(CC(=O)Nc2ccc(-c3ccc(-c4nc5cc(C(F)(F)F)ccc5[nH]4)s3)cc2)s1` showed an Inhibition of 29%.

The compound `Cc1c(CNCCCNc2cc(=O)c3ccccc3[nH]2)sc(/C=N/O)c1Br.Cl` yielded an Inhibition of 0%.

For the compound `Cc1cccc2nc(-c3ccc(-c4ccc(CN5CCN(CCN6CCOCC6)CC5)cc4)s3)[nH]c12.O=C(O)C(F)(F)F`, the Inhibition turned out to be 99%.

For the compound `CS(=O)(=O)n1c(CN2CCN(c3ncc(C(F)(F)F)cc3Cl)CC2)nc2ccccc21`, the Inhibition was determined as 59%.

Compound `COc1cc2nccc(Nc3ccc(OCc4ccc(NC(C)=O)cc4)cc3)c2cc1OC.Cl` gave an Inhibition of 95%.

As for `O=C(c1ccc(Cl)cc1Cl)N1CCCC(C(F)(F)F)C1` (stereo not drawn), the Inhibition worked out at 47%.

`CN(CCN)Cc1cccc(-c2cccc(-c3nc4cc(C(F)(F)F)ccc4[nH]3)c2)c1.O=C(O)C(F)(F)F`: the Inhibition worked out at 98%.

`COc1cc(C(=O)N2CCOC(CCN3CCC4c5ccccc5CC43)(c3ccc(Cl)c(Cl)c3)C2)cc(OC)c1OC` (stereo not drawn) returned an Inhibition of 82%.

`Cc1cc(N[C@@H](Cc2ccccc2)C(=O)NCCOc2ccccc2)nc(NCCc2ccccc2)n1.O=C(O)C(F)(F)F` registered an Inhibition of 68%.

`Br.CC1(C)NC(N)=NC(=N)N1OCCCOc1ccc(N)cc1` returned an Inhibition of 95%.

On to `CC(Cc1ccc(C(=O)OCCOC(=O)c2ccc(CC(C)NCC(O)c3cccc(C(F)(F)F)c3)cc2)cc1)NCC(O)c1cccc(C(F)(F)F)c1` (stereo not drawn), for which the Inhibition is listed as 86%.

In the case of `Cc1cccc(CN2CCN(c3ncc(C(=O)NC4CC4)cc3Cl)CC2)c1.O=C(O)C(F)(F)F`, the Inhibition is 73%.

In the case of `Cc1cc(C(=O)Nc2ccc3c(c2)CCN3C2CCN(Cc3cccc4cc[nH]c34)C2)no1` (stereo not drawn), the Inhibition is recorded as 96%.
